From PubChem BioAssay AID624267 (The Scripps Research Institute Molecular Screening Center, 2012)
The campaign covered roughly 360,000 compounds. About 1,400 (0.39%) were called active. Shown is part of a subset that was picked to be rich in actives. Unmarked numbers belong to inactive results. Rule as the data show it: active = inhibition above about 21%; inactive = the rest.

Target: Receptor-interacting serine/threonine-protein kinase 2 (Homo sapiens) (UniProt O43353)
Experiment: inhibitors of RIPK2 association with NOD2 – fluorescence, CHO cells, BLA complementation, primary screen (AID 624267);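 also: 0% = vehicle only and 100% = reference blocker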
Details: CHO BLA complementation NOD2-RIPK2, CCF4 ratio; at 4.98 µM; hits give high values

Sequence of Receptor-interacting serine/threonine-protein kinase 2 (Homo sapiens) (O43353 whole entry, looked up): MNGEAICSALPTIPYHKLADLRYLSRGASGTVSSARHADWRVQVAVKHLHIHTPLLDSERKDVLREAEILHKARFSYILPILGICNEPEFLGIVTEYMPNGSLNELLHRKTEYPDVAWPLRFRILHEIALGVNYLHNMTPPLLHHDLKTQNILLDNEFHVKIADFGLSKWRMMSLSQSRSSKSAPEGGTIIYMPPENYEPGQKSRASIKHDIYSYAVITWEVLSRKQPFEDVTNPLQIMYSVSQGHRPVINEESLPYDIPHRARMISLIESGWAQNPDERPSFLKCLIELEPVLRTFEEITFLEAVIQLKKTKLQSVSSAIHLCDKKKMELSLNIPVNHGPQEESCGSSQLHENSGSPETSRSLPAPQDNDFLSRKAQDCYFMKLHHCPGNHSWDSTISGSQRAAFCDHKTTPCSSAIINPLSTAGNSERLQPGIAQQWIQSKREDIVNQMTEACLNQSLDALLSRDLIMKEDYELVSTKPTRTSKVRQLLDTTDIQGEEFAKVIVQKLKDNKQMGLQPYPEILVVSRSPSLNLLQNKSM

| Structure (SMILES) | inhibition |
| --- | --- |
| CCOC(=O)c1cccc(C2=C(CNC(=O)c3ccncc3)[C@H]3CC[C@@H](C2)N3Cc2ccccc2)c1 | -12.2% |
| CCOC(=O)[C@]12Cc3ccccc3[C@H]1N(C1CCCCC1)C(=O)c1cc(OC)ccc12 | 43.5% (active) |
| CC(C(=O)Nc1ccc(Cl)cc1Cl)N1CC=C(c2ccccc2)CC1 (stereo not given) | -16.5% |
| COc1cc(OC)cc(C2(C#N)CCN(C)CC2)c1 | -12.2% |
| CCOC(=O)[C@]12Cc3cc(OC)ccc3[C@H]1N(C(C)C)C(=O)c1ccccc12 | -1.01% |
| CC(=O)OC1C2(CC3N4C(=O)C5(CO)SSC4(CC31O)C(=O)N5C)OC(C)C(C)(C)C2=O (stereo not given) | 63.9% (active) |
| CC(=NCc1ccc2c(c1)OCO2)c1c(O)[nH]c(=O)[nH]c1=O | 4.27% |
| COc1ccccc1NC(=O)N1C[C@@H]2C[C@@H](C1)c1cccc(=O)n1C2 | -9.61% |
| CN(C)CC1Oc2ccccc2OC1(O)c1ccccc1 (stereo not given) | 54.1% (active) |
| c1ccc(CCNC2CCCCCC2)cc1 | -21.6% |
| Cc1ccc2c(c1)C1CN(C)CCC1N2C(=O)Cn1nnc(-c2ccccc2F)n1 (stereo not given) | -3.9% |
| CC[C@H]1CC2CN3CCc4c([nH]c5ccccc45)C(C(=O)OC)(C2)C13 (stereo not given in full) | -13.6% |
| CCN1CCN(Cc2cc(OC)c3c(c2)OCO3)CC1 | -5.64% |
| COC(=O)C1=C(c2ccc(Cl)c(C(F)(F)F)c2)C[C@@H]2CC[C@H]1N2C(=O)NC1CC1 | -1.54% |
| CNCC(O)c1cc(F)c(OCc2ccccc2)c(OCc2ccccc2)c1F (stereo not given) | -9.31% |
